Source: PubChem (National Center for Advancing Translational Sciences (NCATS))
Sampled rows, rich in hits. Any-hit rate of the full collection: about 2.8%.
Pol beta inh – inhibitors of human DNA polymerase beta | P06746 | Pol beta primer extension/strand displacement, fluorescence kinetic | Potency, µM (doses to about 114 µM), inactives show top-dose activity change, negative = inhibition, actives largely listed as inhibitors | actives 1.3% (n = 340,000); note: potency is the fitted concentration of half-maximal effect; % is set by controls: 0 for no effect and ±100 for the full control effect
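Preincubation: enzyme (10 nM) with compound, 15 min, RT. Reaction: substrate added to 50 nM final. Reads: 0 and 10 min. Analysis: normalized, Hill fit.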
Pol kappa inh – DNA polymerase kappa (human) inhibition | purified Pol kappa, fluorescent DNA synthesis assay, 10 min | actives 0.53% (n = 400,000) | Potency, µM (series often up to 107 µM), without a hit: at the top dose activity, negative = inhibition, most hits filed as inhibitors | Q9UBT6; note: potency is the fitted concentration of half-maximal effect; % is set by controls: 0 for no effect and ±100 for the full control effect
Target sequence (Q9UBT6 whole entry, looked up): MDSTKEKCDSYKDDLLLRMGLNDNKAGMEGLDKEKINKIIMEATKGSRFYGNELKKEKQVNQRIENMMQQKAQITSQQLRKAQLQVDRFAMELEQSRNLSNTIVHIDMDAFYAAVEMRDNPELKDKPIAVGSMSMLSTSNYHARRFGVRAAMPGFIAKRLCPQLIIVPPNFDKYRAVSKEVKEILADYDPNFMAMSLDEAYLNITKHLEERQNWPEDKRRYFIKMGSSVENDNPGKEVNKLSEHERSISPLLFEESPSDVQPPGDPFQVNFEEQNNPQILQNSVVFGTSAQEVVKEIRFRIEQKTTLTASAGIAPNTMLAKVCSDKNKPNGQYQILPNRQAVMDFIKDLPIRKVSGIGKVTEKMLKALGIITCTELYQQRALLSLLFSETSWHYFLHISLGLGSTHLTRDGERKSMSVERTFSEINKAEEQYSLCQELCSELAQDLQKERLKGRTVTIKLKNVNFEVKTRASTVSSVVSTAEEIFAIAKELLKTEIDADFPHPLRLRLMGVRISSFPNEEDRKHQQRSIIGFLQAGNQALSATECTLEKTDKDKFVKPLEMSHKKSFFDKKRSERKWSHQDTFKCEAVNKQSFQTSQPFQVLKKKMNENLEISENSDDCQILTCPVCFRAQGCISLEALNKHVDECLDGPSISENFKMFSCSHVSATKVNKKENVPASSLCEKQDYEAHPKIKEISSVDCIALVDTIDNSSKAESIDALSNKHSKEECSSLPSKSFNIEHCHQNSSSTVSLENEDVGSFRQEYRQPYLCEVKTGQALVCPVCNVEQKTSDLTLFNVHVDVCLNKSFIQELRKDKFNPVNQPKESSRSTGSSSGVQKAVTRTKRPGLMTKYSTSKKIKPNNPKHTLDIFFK
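First, compounds were pin-transferred onto 10 nM Pol kappa. After 15 min at room temperature, substrate was added to 50 nM final. Fluorescence was then measured kinetically at 0 and 10 min.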
Pol eta inh – blocks human DNA polymerase eta activity; Q9Y253; Potency, µM (doses to about 114 µM), for the others: top-dose activity change, negative = inhibition, hits mostly inhibitors; actives 1.2% (n = 390,000); recombinant Pol eta, fluorescent DNA replication assay; AID 588591; note: potency is the fitted concentration of half-maximal effect; % is set by controls: 0 for no effect and ±100 for the full control effect
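Fluorescent replication assay: 50 nM final substrate added after a 15 min room-temperature compound preincubation with 10 nM enzyme. Signal taken at 0 min and again at 10 min.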
PI5P4K alpha inh – PI5P4K alpha (human) kinase inhibition; PI5P4Kalpha enzyme, ADP-Glo luminescence, 60 min; hits give low values; max response, %; actives 1.2% (n = 330,000); active = max response of -50% or lower; inconclusive = between -30% and -50%; inactive = -30% or higher; note: value at the top dose of about 77 µM; % is set by controls: 0 for no effect and ±100 for the full control effect
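Luminescence from ADP-Glo served as readout of PI5P4Kalpha activity in a qHTS format. Reaction: enzyme, substrate, compound, ATP at 5 microM final, 60 min at RT.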
FEN1 inhibitor – human FEN1 inhibition. Potency, µM (highest dose often 114 µM), for the others: at the top dose activity change, negative = inhibition, usual class: inhibitors. actives 0.35% (n = 390,000). Recombinant FEN1 flap cleavage, fluorescence, 15 min. P39748; note: potency is the fitted concentration of half-maximal effect; % is set by controls: 0 for no effect and ±100 for the full control effect; nearly all actives have a fitted effect of over 65% in size
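Steps: FEN1 (10 nM) dispensed; compound added by pin tool; 15 min at room temperature; substrate added to 50 nM final; reads at 0 min and 15 min; data normalized and fitted (four-parameter Hill).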
POLI inh – blocks human DNA polymerase iota activity | Q9UNA4 | Pol iota fluorescent replication assay, 10 min | Potency, µM (doses to about 115 µM), inactives show at the top dose activity, negative = inhibition, hits mostly inhibitors | actives 1% (n = 390,000) | AID 588590; note: potency is the fitted concentration of half-maximal effect
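Fluorescent replication assay read twice, at 0 min and 10 min after adding 50 nM (final) substrate. Enzyme (10 nM) and compounds were first incubated 15 min at room temperature; enzyme-free buffer wells were negative controls.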
Starred values were filed as active, the others as inactive; ? = inconclusive; . = not tested or not shown; [ ] = remark or other dose. Unless noted, calls come from the whole dose curve; as a rule, active = well fitted curve in the direction sought with a large enough effect; inconclusive = small, poorly fitted or top-dose-only effect, or another doubt; inactive = no such curve, though single readings can be large; an effect the other way counts as inactive or inconclusive.

SMILES	Pol beta inh	Pol kappa inh	Pol eta inh	PI5P4K alpha inh	FEN1 inhibitor	POLI inh
CCc1c(C)c2ccc(OC(C)C(=O)NC(Cc3c[nH]c4ccc(O)cc34)C(=O)O)c(C)c2oc1=O (centres undefined)	36.1%	-19.8%	50.1µM*	-4.2	-11.2%	?
Cc1cc(=O)[nH]c2ccccc12	1.1%	7.6%	1.1%	-4.7	-10.3%	2.5%
CCc1nnc(NS(=O)(=O)c2ccc(NC(=S)NC(=O)c3ccccc3)cc2)s1	6.6%	-1.4%	-9.5%	-20.1	-0.3%	5.5%
COc1ccccc1Nc1nn2c(=O)c3ccc(C(=O)NCCCOC(C)C)cc3nc2s1	44.7µM*	-15.3%	?	.	-5.6%	?
COc1ccc(OC)c(C2CC(=O)N3CN(c4ccccc4)CSC3=C2C#N)c1 (centres undefined)	3.1%	-5.3%	-22.8%	-85.1*	?	25.6%
Cn1cccc1-c1cc(C(=O)N/N=C/c2ccc(Cl)cc2)[nH]n1	?	?	1.5%	0.8	-2.6%	9.6%
COc1cc(/C=N/Nc2nn3cnnc3c3ccccc23)ccc1O	50.1µM*	-2.4%	?	.	?	?
CNS(=O)(=O)c1ccc2c3c(cccc13)C(=O)N2	67.6%	-10.9%	3.5%	3.7	1.2%	-3.5%
Cc1ccc(C(=O)CSc2nnc(-c3ccco3)n2Cc2ccccc2)cc1	-11.0%	-11.0%	-9.2%	-50.7*	-5.8%	?
OCC1OC(Oc2cccc3ccccc23)C(O)C(O)C1O (centres undefined)	9.5%	0.8%	-14.7%	-7.2	0.7%	44.8%
CC1=C(O)C(=O)C(C2=C(O)C(=O)C(C)=C(O)C2=O)=C(O)C1=O	.	?	-2.0%	?	11.1%	12.6%
COC(=O)c1ccc(COc2ccc3c(C)c(C)c(=O)oc3c2C)o1	7.2%	-0.8%	-10.4%	.	9.6%	0.0%
COc1ccc(/C=C2\SC(=S)N(CCC(=O)N3CCCCC3CCO)C2=O)cc1 (centres undefined)	?	?	?	-6.0	-18.1%	28.2µM*
Cc1ccc(NC2=C(NC(=O)c3ccccc3)C(=O)c3ccccc3C2=O)cc1Cl	9.4%	5.3%	-17.9%	-52.0*	-9.2%	?
COc1ccc(C=C2C(=O)c3ccccc3C2=O)cc1O	-5.3%	-8.2%	-29.5%	-60.0*	?	17.8µM*
CCOC(=O)c1c(NC(=O)/C=C/C(=O)O)sc(C)c1-c1ccc(Cl)cc1	-17.8%	2.2%	79.4µM*	-16.4	13.6%	?
OCCOCCN1CCN(C2=Nc3ccccc3Sc3ccccc32)CC1	5.6%	-13.1%	-1.0%	-3.2	-7.3%	15.1%
CCNc1ncc2nc(-c3ccccc3)c(=O)n(Cc3cccs3)c2n1	.	8.1%[60.1 µM]	.	.	.	.
COc1cccc(C2CC(c3cccs3)=NN2C(=O)CSc2nc3c(cnn3-c3ccc(F)cc3)c(=O)[nH]2)c1OC (centres undefined)	1.3%	2.5%	1.1%	7.3	17.8µM*	-10.4%
COc1ccc(CN2C(=O)C(CC(=O)NC3CCCCC3)CC(C(=O)N(C)C)=C2C)cc1 (centres undefined)	.	.	-7.0%	1.4	.	.
Cc1ccc(NC(=O)CN2C(=O)c3ccccc3Sc3ccc(C(=O)N4CCCC4)cc32)cc1	?	-7.2%[60.1 µM]	?	.	-20.7%	70.8µM*
Cc1ccc(Cl)cc1NC(=O)C(C)n1nc(-c2ccccc2)ccc1=O (centres undefined)	?	-17.8%	-4.5%	.	-21.0%	?
Cc1nc2nc(SCC(=O)NCCc3ccccc3)nn2c(C)c1Cc1c(F)cccc1Cl	9.6%	4.7%	-2.0%	.	-8.8%	3.9%
C/C(N)=C(/C#N)C(=O)COC(=O)C1CCN(S(=O)(=O)c2cccs2)CC1	.	-18.3%	-18.5%	1.0	-5.8%	-6.7%
COc1ccc(-c2noc(N3CCC(C(=O)N4CCN(c5cccc(OC)c5)CC4)CC3)n2)cc1	20.3%	-0.3%[60.1 µM]	4.6%	.	-20.8%	-10.8%
SMILES	Pol beta inh	Pol kappa inh	Pol eta inh	PI5P4K alpha inh	FEN1 inhibitor	POLI inh
COc1cc(NC(=O)c2ccco2)c(OC)cc1NC(=O)c1cc(OC)c(OC)c(OC)c1	39.8µM*	-0.1%	-12.4%	.	-20.0%	13.2%
Cc1cc(=O)c2c(O)c3c(O)cc(O)c4c5c(O)cc(O)c6c(O)c7c(=O)cc(C)c8c1c2c(c34)c(c65)c78	.	10µM*	.	.	.	.
COc1cc2c(NC3CCN(C)CC3)nc(N3CCCN(C)CC3)nc2cc1OCCCCC(N)=O	.	-1.9%	.	.	?	-2.3%
O=C(NC1CC1)c1ccc2nc(-c3ccco3)c(-c3ccco3)nc2c1	.	22.4µM*	.	.	11.2µM*	10µM*
O=C(c1ccc(NS(=O)(=O)c2cccc(F)c2)cc1)N1CCCCC1	-18.7%	2.4%	-16.7%	3.4	21.1%	16.6%
CCOc1ccc(NC(=O)CSc2oc(-c3cccs3)nc2S(=O)(=O)c2ccc(Cl)cc2)cc1	12.9%	-16.6%	-23.7%	.	4.0%	6.4%
NS(=O)(=O)c1cccc2c1c([N+](=O)[O-])cc1[nH]c(=O)c(=O)[nH]c12	.	21.2µM*	.	.	.	.
O=C(O)Cc1sc(Nc2cccc3ccccc23)nc1-c1ccccc1	.	-5.9%	2.2%	2.4	-14.6%	-0.6%
O=c1ccc2ccc(O)c(O)c2o1	14.1µM*	9.47µM*	?	.	7.52µM*	23.8µM*
CC(Oc1ccccc1Cl)C(=O)Nc1ccc(S(=O)(=O)N2CCN(C)CC2)cc1 (centres undefined)	.	-3.3%	5.4%	-66.6*	?	?
Cc1ccc2nc(N3C(=O)C(O)=C(C(=O)c4ccc(C)o4)C3c3cccc(O)c3)sc2c1 (centres undefined)	?	-4.2%	-19.2%	-58.3*	-17.6%	?
CC(Cc1ccccc1)NC(=O)CCNNC(=O)c1ccncc1 (centres undefined)	.	.	-0.1%	-6.3	.	.
CCOC(=O)c1c(NC(=O)C2C3C=CC(C3)C2(C)C(=O)O)sc2c1CCCC2 (centres undefined)	22.4µM*	?	20µM*	-14.8	-9.7%	-30.6%
O=C(O)c1ccc(-n2c(O)c(C=C3N=c4ccccc4=N3)sc2=S)cc1	12.0%	?	-23.0%	-4.4	-0.5%	2.24µM*
CCOc1ccc(-c2nnc(SCC(=O)N3CCNC3=O)o2)cc1	.	5.5%	-23.4%	2.3	-0.2%	-6.4%
COc1ccc(CCNC(=O)C(=O)NCC(c2cccs2)S(=O)(=O)c2ccccc2)cc1 (centres undefined)	?	-20.8%[60.1 µM]	-14.5%	.	14.3%	89.1µM*
O=Nc1c2cc(-c3ccccc3)[nH]nc-2c2ccccc12	39.8µM*	-5.9%	-8.2%	-10.4	-19.0%	-5.7%
Cc1cccc(C(=O)NNC(=O)c2ccc(F)cc2)c1	1.2%	1.2%[60.1 µM]	5.9%	-1.8	6.7%	21.1%
CC(=O)CCS(=O)(=O)c1ccc(NC(C)=O)cc1	?	17.2%	-11.7%	.	-11.1%	154.1%
